Measured values as given in PubChem BioAssay.
Inconclusive results are not listed. The source made the active and inactive calls.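 Rule for the calls, unless noted: active = inhibition above 50%, about 3 SD of the validation set; inactive = the rest.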

How the values were obtained:
[1] = yeast TOR pathway RPL19A-GFP modulators, primary screen, cell-based, S. cerevisiae, multiplex flow cytometry (AID 1862; in the data active = percent of DMSO control GFP below about 86%;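 note: lower values mimic rapamycin by blocking the RPL19A rise seen in DMSO cells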); conditions: S. cerevisiae RPL19A-GFP strain, flow cytometry fluorescence, 3 h; at 10 µM; stronger effect = lower value
[2] = modulators of MEP2-GFP levels in yeast, primary screen, S. cerevisiae, multiplex flow cytometry (AID 1867;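 active = GFP response, as percent of the DMSO control, above the screen-wide mean plus 3 SD, about 139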;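 note: median GFP channel fluorescence of barcode-gated MEP2-GFP cells measured by flow cytometry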); conditions: S. cerevisiae MEP2-GFP strain, 3 h, at 10 µM, stronger effect = higher value, 100% means same as DMSO wells
[3] = modulators of CIT2-GFP expression in yeast, primary screen, S. cerevisiae, GFP fusion, multiplex flow cytometry (AID 1870;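 active = percent response above a set limit, the screen-wide mean plus 3 SD, cut at about 130% in these data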;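 note: barcoded CIT2-GFP strain pooled with four other GFP strains with rapamycin as positive control; median GFP fluorescence per well over plate mean of DMSO wells so 100% = DMSO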); conditions: 3 h, at 10 µM, stronger effect = higher value
[4] = modulators of LAP4-GFP expression in yeast, primary screen, S. cerevisiae, multiplex flow cytometry (AID 1873;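 active = GFP signal, as percent of the solvent control, above the screen mean plus 3 SD, about 149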); conditions: 3 h, at 10 µM, stronger effect = higher value
[5] = modulators of AGP1-GFP expression in yeast TOR pathway, primary screen, cell-based, multiplex flow cytometry, S. cerevisiae (AID 1887;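 active = GFP signal above the screen-wide mean plus 3 SD, that is over about 124.5% of the solvent control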;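 note: AGP1-GFP fusion strain of S. cerevisiae within a five-strain barcoded multiplex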); conditions: 3 h, at 10 µM, stronger effect = higher value
[6] = inhibitors of CD8+ T cell-vesicle binding, pilot screen, LFA-1/ICAM-1 modulator project, MLPCN validation set, flow cytometry (AID 2523;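 active = response below a set limit, under 55% cells CD8-positive and vesicle-bound, and CD8 cells' 90th-percentile brightness under 279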;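 for vesicle binding response: mean PE anti-B7-1 fluorescence of CD8+ cells relative to row control; 100% = QL9-loaded vesicles with DMSO vehicle in the same plate row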); conditions: 2C mouse CD8+ T cells, at 7 µM, stronger effect = lower value; double positive events: measured here: CD8+/vesicle+ event percentage
[7] = molecular target: Integrin beta-1 (Homo sapiens) + Integrin alpha-4 (Homo sapiens) (UniProt P13612+P05556); test: inhibition of HUTS-21 binding to VLA-4, pilot screen, VLA-4 allosteric modulator project, U937 cells, HUTS-21 mAb, flow cytometry, validation set (AID 2674); conditions: HUTS-21 LIBS mAb binding, at 6.7 µM, stronger effect = higher value, binding induced by LDV ligand;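 note: antibody binding induced by the VLA-4 ligand LDV present at three times its Kd; 0% = LDV ligand with antibody and no compound and 100% = antibody without LDV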
[8] = superoxide lowering in aged yeast cells, pilot screen, validation compound set (AID 2706;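 active = superoxide response below 65% of plate, a cut near 3 SD across the whole screen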;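 note: yeast exposed to compound for one week at 30 degrees C before staining; 100% = mean of all compound wells on the same plate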); conditions: S. cerevisiae aging, superoxide DHE fluorescence; at 10 µM; stronger effect = lower value
[9] = molecular target: Beta-adrenergic receptor kinase 1 (Homo sapiens) (UniProt P25098); test: GRK2 binders displacing RNA aptamer, biochemical, validation, human GRK2, bead flow cytometry (AID 488806;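 active = aptamer binding inhibition above 30%, about 3 SD of noise from non-fluorescent compounds; inactive = inhibition at or below 30%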); conditions: bead-bound GRK2, FAM-aptamer displacement, at 10 µM, stronger effect = higher value
[10] = molecular target: Beta-2 adrenergic receptor (Homo sapiens) (UniProt P07550); test: beta2AR agonists driving receptor internalization, pilot screen, cell-based, FAP fluorogen, flow cytometry, validation set (AID 504459;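 active = percent response above 42, roughly 3 SD of non-fluorescent test compounds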;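 note: agonist-driven loss of surface beta2AR via internalization measured by FAP dye flow cytometry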); conditions: Am2.2-beta2AR cells, FAP surface receptor flow cytometry; at 10 µM; stronger effect = higher value
[11] = molecular target: AP-2 complex subunit beta (Homo sapiens) (UniProt P63010); test: inhibitors of arrestin peptide binding to AP2, pilot screen, biochemical, validation set, GST-AP2 beads, flow cytometry (AID 504541;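 active = inhibition above 54%, about 3 SD of non-fluorescent compounds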;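 note: AP2 carries R879A mutation and is captured from E. coli lysate; bead-bound FITC arrestin peptide fluorescence measuring arrestin peptide binding to AP2; 0% = DMSO wells and 100% = excess unlabeled arrestin peptide control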); conditions: FITC arrestin peptide, at 10 µM, stronger effect = higher value, AP2 beta2 appendage fragment, R879A mutant
[12] = yeast V-ATPase proton transport modulators, S. cerevisiae, pHLuorin, HTS validation (AID 504600; in the data active = response above about 15%;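 note: plate controls were DMSO for no effect and reference compound for full effect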); conditions: S. cerevisiae pHLuorin cytosolic pH, at 10 µM, stronger effect = higher value
[13] = tested on: anti-desmoglein-3 scFv antibody binding to human DSG3; test: inhibitors of anti-DSG3 scFv binding to DSG3, pilot screen, biochemical, validation compound set, bead-based, flow cytometry (AID 588368;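 active = binding below the plate cutoff, the plate median minus 3 SD, with a reading above zero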;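 note: signal is the median channel fluorescence of bead-bound GFP antibody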); conditions: Protein G beads, DSG3-Fc, scFv-GFP binding, at 10 µM, stronger effect = lower value
[14] = inhibitors of fungal efflux pumps CDR1, CDR2, MDR1, pilot screen, validation compound set, multiplex, phenotypic (AID 588506;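 active = efflux inhibition above 0.42, the validation set average plus 4 SD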;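 note: Nile Red retained in cells so higher fluorescence means more efflux inhibition; 0 = negative control wells and 1 = enniatin B 25 µM full block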); conditions: S. cerevisiae pump-expressing triplex, Nile Red efflux flow cytometry; at 10 µM; stronger effect = higher value; the pumps come from Candida albicans
[15] = molecular target: ATP-binding cassette sub-family B member 6 (Homo sapiens) (UniProt Q9NP58); test: ABCB6 transporter inhibitors, pilot screen, K562-ABCB6 cells, flow cytometry, validation set (AID 588550;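 active = inhibition above the screen-wide mean plus 3 SD, about 51%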;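 note: 0% = DMSO wells and 100% = benzethonium chloride 70 µM positive control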); conditions: K562-ABCB6 porphyrin accumulation, 1 h, at 10 µM, stronger effect = higher value
[16] = promoters of myeloid differentiation in arrested cells, primary screen, cell-based, GFP/MAC1 double positive, flow cytometry, validation set (AID 588685;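 active = differentiation response of at least 50%, scaled between solvent and reference control, from cells with both markers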;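 note: compound exposure lasts four days before antibody staining and flow analysis; 0% = DMSO wells and 100% = 5 µM fulvestrant positive control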); conditions: ER-HoxA9 marrow cells, stronger effect = higher value, normalized: vehicle 0, fulvestrant 100

Chain of Beta-2 adrenergic receptor (Homo sapiens) (P07550 whole entry, looked up): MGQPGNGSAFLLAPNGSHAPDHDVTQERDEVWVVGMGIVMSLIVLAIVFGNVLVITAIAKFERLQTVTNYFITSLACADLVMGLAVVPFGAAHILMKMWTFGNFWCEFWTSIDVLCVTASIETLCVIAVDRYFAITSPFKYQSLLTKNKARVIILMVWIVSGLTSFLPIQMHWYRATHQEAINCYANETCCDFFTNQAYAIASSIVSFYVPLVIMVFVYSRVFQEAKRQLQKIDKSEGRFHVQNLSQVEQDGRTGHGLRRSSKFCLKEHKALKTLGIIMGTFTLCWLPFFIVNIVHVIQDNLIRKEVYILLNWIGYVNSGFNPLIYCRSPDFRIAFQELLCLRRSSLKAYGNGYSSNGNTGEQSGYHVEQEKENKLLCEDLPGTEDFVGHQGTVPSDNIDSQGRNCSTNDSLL
Chain of AP-2 complex subunit beta (Homo sapiens) (P63010 whole entry, looked up, the tested form may be a part, one chain of several): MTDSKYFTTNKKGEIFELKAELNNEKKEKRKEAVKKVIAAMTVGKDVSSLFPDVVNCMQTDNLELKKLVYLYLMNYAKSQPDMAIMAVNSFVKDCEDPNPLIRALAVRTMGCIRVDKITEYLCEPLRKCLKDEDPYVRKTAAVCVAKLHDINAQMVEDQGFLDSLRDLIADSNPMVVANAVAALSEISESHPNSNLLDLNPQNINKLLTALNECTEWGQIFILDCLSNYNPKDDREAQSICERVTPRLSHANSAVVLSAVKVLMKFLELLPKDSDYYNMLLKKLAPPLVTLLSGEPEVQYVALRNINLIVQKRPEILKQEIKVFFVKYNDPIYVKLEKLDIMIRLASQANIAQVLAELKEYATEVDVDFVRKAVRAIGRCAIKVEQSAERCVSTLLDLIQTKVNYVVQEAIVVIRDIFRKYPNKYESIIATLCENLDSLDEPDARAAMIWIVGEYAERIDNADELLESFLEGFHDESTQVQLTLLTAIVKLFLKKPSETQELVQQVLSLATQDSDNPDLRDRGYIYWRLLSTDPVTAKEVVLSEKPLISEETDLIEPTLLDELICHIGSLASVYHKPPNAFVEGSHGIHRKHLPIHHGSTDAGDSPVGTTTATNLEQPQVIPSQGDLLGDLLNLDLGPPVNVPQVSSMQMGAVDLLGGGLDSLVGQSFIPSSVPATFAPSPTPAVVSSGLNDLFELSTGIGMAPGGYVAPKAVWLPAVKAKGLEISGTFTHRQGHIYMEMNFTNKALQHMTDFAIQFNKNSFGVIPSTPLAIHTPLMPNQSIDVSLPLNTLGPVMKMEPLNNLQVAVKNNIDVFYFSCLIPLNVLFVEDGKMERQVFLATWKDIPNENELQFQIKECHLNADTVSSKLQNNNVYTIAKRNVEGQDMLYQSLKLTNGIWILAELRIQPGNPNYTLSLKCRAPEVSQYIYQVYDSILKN
Chain of Integrin beta-1 (Homo sapiens) + Integrin alpha-4 (Homo sapiens) (P05556 whole entry, looked up): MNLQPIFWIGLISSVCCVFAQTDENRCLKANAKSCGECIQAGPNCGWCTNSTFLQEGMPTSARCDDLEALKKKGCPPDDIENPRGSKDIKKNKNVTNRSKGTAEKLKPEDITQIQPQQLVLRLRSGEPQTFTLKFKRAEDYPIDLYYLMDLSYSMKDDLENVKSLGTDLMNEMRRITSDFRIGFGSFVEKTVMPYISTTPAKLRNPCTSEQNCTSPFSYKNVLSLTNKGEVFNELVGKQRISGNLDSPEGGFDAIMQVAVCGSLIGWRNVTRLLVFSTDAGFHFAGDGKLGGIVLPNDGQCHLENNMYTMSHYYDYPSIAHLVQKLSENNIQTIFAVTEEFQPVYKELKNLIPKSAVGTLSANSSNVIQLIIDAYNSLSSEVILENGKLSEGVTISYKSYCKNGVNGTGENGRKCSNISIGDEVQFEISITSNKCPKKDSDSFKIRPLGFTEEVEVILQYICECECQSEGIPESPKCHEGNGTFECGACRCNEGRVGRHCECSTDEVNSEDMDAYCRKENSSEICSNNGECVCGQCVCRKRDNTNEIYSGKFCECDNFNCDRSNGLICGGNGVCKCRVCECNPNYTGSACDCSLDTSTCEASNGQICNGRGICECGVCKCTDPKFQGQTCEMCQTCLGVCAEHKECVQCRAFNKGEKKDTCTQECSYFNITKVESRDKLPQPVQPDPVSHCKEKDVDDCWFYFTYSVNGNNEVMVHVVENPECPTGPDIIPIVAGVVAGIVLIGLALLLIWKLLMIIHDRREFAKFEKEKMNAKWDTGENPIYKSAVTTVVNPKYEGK
Chain of Integrin beta-1 (Homo sapiens) + Integrin alpha-4 (Homo sapiens) (P13612 whole entry, looked up): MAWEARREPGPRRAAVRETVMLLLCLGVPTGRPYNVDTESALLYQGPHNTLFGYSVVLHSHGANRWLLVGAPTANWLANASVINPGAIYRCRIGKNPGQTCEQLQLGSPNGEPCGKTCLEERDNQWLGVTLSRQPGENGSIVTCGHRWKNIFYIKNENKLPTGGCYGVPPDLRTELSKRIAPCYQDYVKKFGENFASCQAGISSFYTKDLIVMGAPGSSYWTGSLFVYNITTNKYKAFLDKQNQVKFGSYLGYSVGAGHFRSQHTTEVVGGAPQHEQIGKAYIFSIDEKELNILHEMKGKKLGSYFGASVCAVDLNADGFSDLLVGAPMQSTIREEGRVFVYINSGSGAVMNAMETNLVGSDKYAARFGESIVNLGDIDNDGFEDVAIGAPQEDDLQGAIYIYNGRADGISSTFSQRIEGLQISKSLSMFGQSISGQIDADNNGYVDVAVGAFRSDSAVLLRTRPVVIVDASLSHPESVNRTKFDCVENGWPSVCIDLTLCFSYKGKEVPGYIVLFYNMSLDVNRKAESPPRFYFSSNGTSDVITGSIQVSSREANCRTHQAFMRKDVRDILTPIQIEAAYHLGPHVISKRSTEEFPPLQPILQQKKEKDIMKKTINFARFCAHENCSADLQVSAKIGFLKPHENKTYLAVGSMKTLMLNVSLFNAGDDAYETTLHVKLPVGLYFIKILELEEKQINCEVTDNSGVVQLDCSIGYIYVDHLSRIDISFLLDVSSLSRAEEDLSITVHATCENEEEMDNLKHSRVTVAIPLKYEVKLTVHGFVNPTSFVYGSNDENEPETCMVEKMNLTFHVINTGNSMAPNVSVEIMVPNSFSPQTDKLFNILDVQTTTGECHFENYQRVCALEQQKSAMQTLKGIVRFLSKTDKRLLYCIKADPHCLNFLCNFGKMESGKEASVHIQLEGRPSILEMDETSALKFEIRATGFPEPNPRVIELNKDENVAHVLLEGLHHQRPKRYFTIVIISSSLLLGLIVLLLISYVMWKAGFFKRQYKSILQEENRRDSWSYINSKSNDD
Chain of ATP-binding cassette sub-family B member 6 (Homo sapiens) (Q9NP58 whole entry, looked up): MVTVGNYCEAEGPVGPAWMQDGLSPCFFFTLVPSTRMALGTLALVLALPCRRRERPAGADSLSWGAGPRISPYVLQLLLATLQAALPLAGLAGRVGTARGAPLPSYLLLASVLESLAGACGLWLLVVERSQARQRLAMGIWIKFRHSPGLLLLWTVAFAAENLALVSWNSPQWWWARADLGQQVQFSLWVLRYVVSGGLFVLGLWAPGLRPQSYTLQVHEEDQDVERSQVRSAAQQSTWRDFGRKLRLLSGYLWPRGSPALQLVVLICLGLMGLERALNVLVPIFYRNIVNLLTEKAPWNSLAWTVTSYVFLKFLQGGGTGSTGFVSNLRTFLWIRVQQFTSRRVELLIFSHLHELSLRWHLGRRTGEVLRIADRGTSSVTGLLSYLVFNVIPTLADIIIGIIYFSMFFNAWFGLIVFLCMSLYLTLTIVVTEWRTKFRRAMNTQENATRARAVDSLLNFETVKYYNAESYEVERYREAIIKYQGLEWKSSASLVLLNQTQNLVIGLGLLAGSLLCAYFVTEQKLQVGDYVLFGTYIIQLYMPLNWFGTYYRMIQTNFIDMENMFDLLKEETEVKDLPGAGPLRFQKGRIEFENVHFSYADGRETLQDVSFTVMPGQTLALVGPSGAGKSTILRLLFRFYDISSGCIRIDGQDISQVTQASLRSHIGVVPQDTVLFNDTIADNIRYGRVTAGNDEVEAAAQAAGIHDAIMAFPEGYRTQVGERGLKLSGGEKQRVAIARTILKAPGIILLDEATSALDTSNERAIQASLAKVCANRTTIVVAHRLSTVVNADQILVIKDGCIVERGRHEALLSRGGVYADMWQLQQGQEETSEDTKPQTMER
Chain of Beta-adrenergic receptor kinase 1 (Homo sapiens) (P25098 whole entry, looked up): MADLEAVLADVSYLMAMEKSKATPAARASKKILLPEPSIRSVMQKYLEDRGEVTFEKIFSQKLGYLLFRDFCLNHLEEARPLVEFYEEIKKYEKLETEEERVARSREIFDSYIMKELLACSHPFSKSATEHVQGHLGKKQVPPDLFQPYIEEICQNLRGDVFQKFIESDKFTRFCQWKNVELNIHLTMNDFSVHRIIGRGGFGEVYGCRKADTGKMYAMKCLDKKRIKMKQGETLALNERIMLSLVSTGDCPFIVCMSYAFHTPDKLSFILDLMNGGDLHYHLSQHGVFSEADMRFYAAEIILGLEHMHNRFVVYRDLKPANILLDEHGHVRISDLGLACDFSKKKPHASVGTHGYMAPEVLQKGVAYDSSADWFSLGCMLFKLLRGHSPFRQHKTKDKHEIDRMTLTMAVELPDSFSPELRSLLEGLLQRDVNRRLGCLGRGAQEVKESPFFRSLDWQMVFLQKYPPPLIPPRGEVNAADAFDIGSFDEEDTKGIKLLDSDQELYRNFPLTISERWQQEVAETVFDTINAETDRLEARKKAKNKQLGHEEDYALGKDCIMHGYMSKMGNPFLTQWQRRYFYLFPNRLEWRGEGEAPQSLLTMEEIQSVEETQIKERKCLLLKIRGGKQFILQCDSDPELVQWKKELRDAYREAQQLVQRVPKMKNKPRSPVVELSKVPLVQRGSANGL

| SMILES | percent of DMSO control GFP [1] | GFP response vs DMSO [2] | percent response of DMSO control [3] | GFP response vs DMSO [4] | GFP response, % of DMSO [5] | double positive events [6] [%] | vesicle binding response [6] | inhibition [7] | superoxide response (% of plate) [8] | aptamer binding inhibition [9] | response [10] | inhibition [11] | response [12] | binding (% of control) [13] | efflux inhibition (fraction of control) [14] | inhibition [15] | differentiation response [16] |
| --- | --- | --- | --- | --- | --- | --- | --- | --- | --- | --- | --- | --- | --- | --- | --- | --- | --- |
| S=C(c1ccc2c(c1)OCO2)N1CCCCC1 | 101% (inactive) | 104% (inactive) | 104% (inactive) | 105% (inactive) | 106% (inactive) | 62.6 | 176% (inactive) | -9.13% (inactive) | 91% (inactive) | -2% (inactive) | -5.76% (inactive) | 34.2% (inactive) | -2.91% (inactive) | 99.8% (inactive) | 0.19 (inactive) | 12% (inactive) | -10.4% (inactive) |
| CCc1nc2ccccc2n1Cc1ccc(OC)c(OC)c1 | 98.1% (inactive) | 99.6% (inactive) | 95.7% (inactive) | 107% (inactive) | 109% (inactive) | 60.7 | 132% (inactive) | 3.14% (inactive) | 105% (inactive) | 3% (inactive) | -19% (inactive) | 7.51% (inactive) | 2.99% (inactive) | 89.6% (inactive) | 0 (inactive) | 2% (inactive) | 18.7% (inactive) |
| CC[N+]1(C)CC2CCC(C)(C1)C2(C)C (stereo not given) | 106% (inactive) | 104% (inactive) | 101% (inactive) | 96.5% (inactive) | 97.4% (inactive) | 59.7 | 193% (inactive) | 11.9% (inactive) | 103% (inactive) | 5% (inactive) | 5% (inactive) | 11.5% (inactive) | -4.32% (inactive) | 98% (inactive) | -0.06 (inactive) | 7% (inactive) | -21.6% (inactive) |
| OCCN1CCN(CCCN2c3ccccc3Sc3ccc(C(F)(F)F)cc32)CC1 | 104% (inactive) | 104% (inactive) | 92.5% (inactive) | 101% (inactive) | 115% (inactive) | 62.1 | 176% (inactive) | 70.4% (active) | 90.7% (inactive) | -4% (inactive) | 26.4% (inactive) | 13.1% (inactive) | 0.87% (inactive) | 111% (inactive) | -0.04 (inactive) | 11% (inactive) | 0.92% (inactive) |
| COCc1cc(=O)[nH]c(/N=C(\N)Nc2ccc(Oc3ccccc3)cc2)n1 | 96.9% (inactive) | 118% (inactive) | 83.4% (inactive) | 109% (inactive) | 97.8% (inactive) | 60.6 | 216% (inactive) | -1.79% (inactive) | 94.8% (inactive) | 2% (inactive) | 17.9% (inactive) | -1.38% (inactive) | -1.49% (inactive) | 99.3% (inactive) | 0.01 (inactive) | 12% (inactive) | 10.4% (inactive) |
| CCOc1ccc(C(=O)N2CCCC2C(=O)O)cc1 (stereo not given) | 97.9% (inactive) | 101% (inactive) | 100% (inactive) | 103% (inactive) | 102% (inactive) | 62.9 | 163% (inactive) | 13.4% (inactive) | 107% (inactive) | 6% (inactive) | -15.7% (inactive) | 1.45% (inactive) | 6.32% (inactive) | 101% (inactive) | -0.04 (inactive) | 6% (inactive) | -1.05% (inactive) |
| COc1ccc2c(c1O)Cc1ccccc1C2=O | 94.8% (inactive) | 139% (inactive) | 110% (inactive) | 84.7% (inactive) | 92.4% (inactive) | 56.5 | 220% (inactive) | -13.9% (inactive) | 117% (inactive) | 0% (inactive) | 0.34% (inactive) | 46.1% (inactive) | -2.94% (inactive) | 104% (inactive) | -0.06 (inactive) | 109% (active) | -0.82% (inactive) |
| FC(F)(F)c1ccc(-c2noc(CN3CCCN(C4CCCCC4)CC3)n2)cc1 | 100% (inactive) | 105% (inactive) | 101% (inactive) | 93.3% (inactive) | 101% (inactive) | 62.5 | 5350% (inactive) | -7.72% (inactive) | 89.3% (inactive) | -12% (inactive) | -4.45% (inactive) | -10.2% (inactive) | 3.31% (inactive) | 103% (inactive) | -0.14 (inactive) | -11% (inactive) | 33.5% (inactive) |
| Cc1[nH]c2ccccc2c1/C=C/c1nc2ccccc2c(=O)n1CCO | 102% (inactive) | 106% (inactive) | 97.7% (inactive) | 110% (inactive) | 100% (inactive) | 59 | 200% (inactive) | -15.4% (inactive) | 89.8% (inactive) | 7% (inactive) | 20.6% (inactive) | 12.7% (inactive) | -3.06% (inactive) | 106% (inactive) | 0.33 (inactive) | 4% (inactive) | 0.8% (inactive) |
| NC(=O)c1ncn([C@@H]2O[C@H](CO)[C@@H](O)[C@H]2O)c1O | 101% (inactive) | 103% (inactive) | 96.7% (inactive) | 108% (inactive) | 98% (inactive) | 55.9 | 164% (inactive) | -16.8% (inactive) | 109% (inactive) | 1% (inactive) | 3.75% (inactive) | -16.1% (inactive) | -4.18% (inactive) | 98.7% (inactive) | -0.21 (inactive) | 3% (inactive) | -15.2% (inactive) |
